Experimental data from PubChem BioAssay (Tox21).
Results filed as inconclusive are left out. Calls of active or inactive are those of the source. Unless noted, calls come from the whole dose curve. Positions of bridges follow the written chain, without caps; N, C: chain ends. Non-standard residues stand in square brackets, D forms with d. Residues, ends and D or L forms follow the SMILES beside them. hArg = N=C(N)NCCCC[C@H](N)C(=O)O; Mpa = O=C(O)CCS

Key:
[1] = qHTS assay to identify small molecule agonists of the vitamin D receptor (VDR) signaling pathway - cell viability counter screen (AID 743224; active = well fitted curve in the direction sought with a large enough effect in the repeat runs; an effect the other way counts as inactive or inconclusive; note: series mostly up to about 63 µM; % is set by controls: 0 for no effect and ±100 for the full control effect; nearly all actives have a fitted effect of over 50% in size)
Procedure, shortened: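 VDR-bla cells were preincubated 4 h at 37C/5% CO2, then exposed to compounds for 16 h. After the 2 h room-temperature bla FRET read, CellTiter-Glo was added to the same wells and luminescence read after 30 min.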

[2] = qHTS assay to identify small molecule antagonists of the vitamin D receptor (VDR) signaling pathway - cell viability counter screen (AID 743225; active = well fitted curve in the direction sought with a large enough effect in the repeat runs; an effect the other way counts as inactive or inconclusive; note: % is set by controls: 0 for no effect and ±100 for the full control effect; nearly all actives have a fitted effect of over 50% in size)
Procedure, shortened: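 Viability counter screen run in the same wells as the beta-lactamase reporter assay: HEK 293T VDR-UAS-bla cells, 16 h compound exposure at 37C with 3 nM (final) 1-alpha,25-dihydroxyvitamin D3. CellTiter-Glo luminescence, 30 min, room temperature.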

[3] = qHTS assay to identify small molecule agonists of the NFkB signaling pathway (AID 1159509; active = well fitted curve in the direction sought with a large enough effect in the signal ratio in the repeat runs, not every such curve was filed as active; the % refers to the signal ratio; note: series mostly up to about 61 µM; % is set by controls: 0 for no effect and ±100 for the full control effect)
Procedure, shortened: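 ME-180 NFkB-bla, 2,000 cells/well, overnight plating; cpd pinned in DMSO, 5 h 37 C; B/G FRET substrate 1.5 h RT; ex 405, em 460/530 nm.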

[4] = qHTS assay to identify small molecule agonists of the NFkB signaling pathway - cell viability counter screen (AID 1159515); note: series mostly up to about 61 µM; % is set by controls: 0 for no effect and ±100 for the full control effect; nearly all actives have a fitted effect of over 55% in size
Procedure, shortened: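 NFkB-bla ME-180 cells, 2,000/well, were plated overnight at 37 C, 5% CO2, then exposed to compounds in DMSO for 5 hr. After the bla FRET read, CellTiter-Glo was added to the same wells; luminescence was read after 30 min at room temperature.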

[5] = qHTS assay to identify small molecule agonists of the endoplasmic reticulum stress response signaling pathway (AID 1159516; active = well fitted activation curve with a large enough effect in the signal ratio in the repeat runs, not every such curve was filed as active; the % refers to the signal ratio; note: % is set by controls: 0 for no effect and ±100 for the full control effect)
Procedure, shortened: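 CellSensor ESRE-bla HeLa cells, carrying a beta-lactamase reporter driven by the ER stress response element, were plated overnight and exposed to compounds for 5 hr at 37 C. Reporter activity was read as FRET substrate fluorescence after 2 hr at room temperature.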

[6] = qHTS assay to identify small molecule agonists of the endoplasmic reticulum stress response signaling pathway - cell viability counter screen (AID 1159517); note: series mostly up to about 61 µM; % is set by controls: 0 for no effect and ±100 for the full control effect; nearly all actives have a fitted effect of over 50% in size
Procedure, shortened: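 CellTiter-Glo was added to wells already read for beta-lactamase FRET, and luminescence was recorded 30 min later. Cells: ESRE-bla HeLa, 1,500 per well, compound exposure 5 hr at 37 C.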

[7] = qHTS assay to identify small molecule antagonists of the retinoid-related orphan receptor gamma (ROR-gamma) signaling pathway - cell viability counter screen (AID 1159520; active = well fitted curve in the direction sought with a large enough effect in the repeat runs; an effect the other way counts as inactive or inconclusive; note: % is set by controls: 0 for no effect and ±100 for the full control effect; nearly all actives have a fitted effect of over 50% in size)
Procedure, shortened: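 Tet-on ROR gamma CHO cells (1,000/well) were plated 4 hr, given compounds in DMSO for 2 hr at 37 C, then induced with 1 uM final doxycycline for 16 hr. Viability was read as ATP by CellTiter-Glo luminescence after 30 min.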

[8] = target: Nuclear receptor ROR-gamma (Homo sapiens) (UniProt P51449); assay: qHTS assay to identify small molecule antagonists of the retinoid-related orphan receptor gamma (ROR-gamma) signaling pathway (AID 1159521; active = well fitted curve in the direction sought with a large enough effect in the repeat runs; an effect the other way counts as inactive or inconclusive)
Procedure, shortened: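 Luminescence readout (ONE-Glo, 30 min RT) after 16 h doxycycline induction; loss of signal scored as antagonism. CHO cells with TET-inducible RORγ and RORE-LUC reporter; compounds added 2 h before 1 uM final doxycycline.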

[9] = qHTS assay to identify small molecule agonists of the AP-1 signaling pathway - cell viability counter screen (AID 1159525); note: nearly all actives have a fitted effect of over 55% in size
Procedure, shortened: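 ME-180 AP-1-bla, 2500 cells/well, Opti-MEM + 0.5% dialyzed FBS; overnight 37 °C; cpd 15-pt titration, 5 h 37 °C; CellTiter-Glo 30 min RT; luminescence read; normalised to TOAB and DMSO controls.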

[10] = qHTS assay to identify small molecule agonists of the AP-1 signaling pathway (AID 1159526); note: % is set by controls: 0 for no effect and ±100 for the full control effect

c1ccc2c(CC3=NCCN3)cccc2c1
inactive: outcome [1] | outcome [2] | outcome [3] | outcome [4] | outcome [5] | outcome [6] | outcome [7] | outcome [8] | outcome [9] | outcome [10]

NC(=O)[C@@H]1CSSCCC(=O)N[C@@H](CCCCN=C(N)N)C(=O)NCC(=O)N[C@@H](CC(=O)O)C(=O)N[C@@H](Cc2c[nH]c3ccccc23)C(=O)N2CCC[C@H]2C(=O)N1 ([Mpa][hArg]GDWPC-NH2; disulfide 1-7)
inactive: outcome [1] | outcome [2] | outcome [3] | outcome [4] | outcome [5] | outcome [6] | outcome [7] | outcome [8] | outcome [10]

CCN1CCCC1CN (stereo not given)
inactive: outcome [1] | outcome [2] | outcome [3] | outcome [4] | outcome [5] | outcome [6] | outcome [7] | outcome [8] | outcome [10]

O=C(O)[C@H](O)c1ccccc1
inactive: outcome [2] | outcome [3] | outcome [4] | outcome [5] | outcome [6] | outcome [7] | outcome [8] | outcome [9] | outcome [10]

CC(=O)CCC1=C(C)CCCC1(C)C
inactive: outcome [2] | outcome [3] | outcome [4] | outcome [5] | outcome [6] | outcome [7] | outcome [8] | outcome [9] | outcome [10]

CC(=O)O[C@H]1C[C@@H]2CC[C@@]1(C)C2(C)C
inactive: outcome [2] | outcome [3] | outcome [4] | outcome [5] | outcome [6] | outcome [7] | outcome [8] | outcome [9] | outcome [10]

c1ccc2cnccc2c1
inactive: outcome [1] | outcome [2] | outcome [3] | outcome [4] | outcome [5] | outcome [6] | outcome [7] | outcome [9] | outcome [10]

OCC1CCC(CO)CC1 (stereo not given)
inactive: outcome [1] | outcome [2] | outcome [3] | outcome [4] | outcome [5] | outcome [6] | outcome [7] | outcome [8] | outcome [10]

CN1CCOC(c2ccccc2)c2ccccc2C1 (stereo not given)
inactive: outcome [2] | outcome [3] | outcome [4] | outcome [5] | outcome [6] | outcome [7] | outcome [8] | outcome [9] | outcome [10]

COC(=O)CCCCC(CCSS/C(CCO)=C(\C)N(C=O)Cc1cnc(C)nc1N)SC(C)=O (stereo not given)
inactive: outcome [1] | outcome [2] | outcome [3] | outcome [4] | outcome [5] | outcome [6] | outcome [7] | outcome [8] | outcome [10]

CCCCCCCCCOC(=O)CCCCC(=O)OCCCCCCC
inactive: outcome [1] | outcome [2] | outcome [3] | outcome [4] | outcome [5] | outcome [6] | outcome [7] | outcome [8] | outcome [10]

CCOc1ccccc1OCC1CNCCO1 (stereo not given)
inactive: outcome [1] | outcome [2] | outcome [3] | outcome [4] | outcome [5] | outcome [6] | outcome [7] | outcome [9] | outcome [10]

CCCC(=O)OC/C=C(\C)CCC=C(C)C
inactive: outcome [3] | outcome [4] | outcome [5] | outcome [6] | outcome [7] | outcome [9] | outcome [10]

CCCCCC/C=C/C(=O)OC
inactive: outcome [1] | outcome [2] | outcome [3] | outcome [4] | outcome [5] | outcome [6] | outcome [7] | outcome [9] | outcome [10]

CO[Si](CCCn1c(=O)n(CCC[Si](OC)(OC)OC)c(=O)n(CCC[Si](OC)(OC)OC)c1=O)(OC)OC
inactive: outcome [2] | outcome [3] | outcome [4] | outcome [5] | outcome [6] | outcome [7] | outcome [8] | outcome [9] | outcome [10]

O=C(O)CSCC(=O)NC1CCSC1=O (stereo not given)
inactive: outcome [1] | outcome [2] | outcome [3] | outcome [4] | outcome [5] | outcome [6] | outcome [7] | outcome [9] | outcome [10]

CCCc1ccc(O)cc1
inactive: outcome [1] | outcome [2] | outcome [3] | outcome [4] | outcome [5] | outcome [6] | outcome [7] | outcome [9] | outcome [10]

OCCN1CCOCC1
inactive: outcome [1] | outcome [2] | outcome [3] | outcome [4] | outcome [5] | outcome [6] | outcome [7] | outcome [8] | outcome [10]

CCOC(CN1CCN(CC(C)C(=O)c2ccccc2)CC1)c1ccccc1 (stereo not given)
inactive: outcome [1] | outcome [2] | outcome [3] | outcome [4] | outcome [5] | outcome [6] | activity, negative = cytotoxicity [7] -1.7% [at 19 µM] | activity change, negative = inhibition [8] -4.62% [at 19 µM] | activation [10] 5.61% [at 15.8 µM]

Cc1ccc(C)c([N+](=O)[O-])c1
inactive: outcome [2] | outcome [3] | outcome [4] | outcome [5] | outcome [6] | outcome [7] | outcome [8] | outcome [10]

CC1(C)Oc2ccc(C#N)cc2[C@@H](N2CCCC2=O)[C@@H]1O
inactive: outcome [1] | outcome [2] | outcome [3] | outcome [4] | outcome [5] | outcome [6] | outcome [7] | outcome [9] | outcome [10]

N[C@@H](CSCCCO)C(=O)O
inactive: outcome [1] | outcome [2] | outcome [3] | outcome [4] | outcome [5] | outcome [6] | activity, negative = cytotoxicity [7] 0.802% [at 19 µM] | viability change, negative = cytotoxic [9] 8.07% [at 15.8 µM] | activation [10] 5.26% [at 15.8 µM]

O=C1OCCO1
inactive: outcome [1] | outcome [2] | outcome [3] | outcome [4] | outcome [5] | outcome [6] | outcome [7] | outcome [9] | outcome [10]

O=C(O)c1cc2ccccc2nc1C(=O)O
inactive: outcome [2] | outcome [3] | outcome [4] | outcome [5] | outcome [6] | outcome [7] | outcome [8] | outcome [10]

CC1=NN(c2ccc(S(=O)(=O)O)cc2)C(=O)C1
inactive: outcome [2] | outcome [3] | outcome [4] | outcome [5] | outcome [6] | outcome [7] | outcome [8] | outcome [9] | outcome [10]

CCCCCCCCCCCCCCCCCC#N
inactive: outcome [1] | outcome [2] | outcome [3] | outcome [4] | outcome [5] | outcome [6] | outcome [7] | outcome [9] | outcome [10]

COC(=O)c1cc(Cl)cc(Cl)c1
inactive: outcome [1] | outcome [2] | outcome [3] | outcome [4] | outcome [5] | outcome [6] | outcome [7] | outcome [9] | outcome [10]
